Experimental data taken from PubChem BioAssay (NCATS).
Inconclusive results are not listed. Values without a mark were called inactive. Activity calls are given as the source filed them. Calls come from the whole dose curve; as a rule, active = well fitted curve in the direction sought with a large enough effect; inconclusive = small, poorly fitted or top-dose-only effect, or another doubt; inactive = no such curve, though single readings can be large; an effect the other way counts as inactive or inconclusive.
Potency is the fitted concentration of half-maximal effect.

Assay: MultiTox-Fluor Cytotoxicity Assay - LYMP1-002 - Live Cells (AID 955);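 note: cells exposed to compound for 16 hours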; for viability change, negative = cytotoxic: % is set by controls: 0 for no effect and ±100 for the full control effect
Conditions: LYMP1-002 lymphoblastoid live-cell protease fluorescence viability; series mostly up to 46.1 µM; viability change, negative = cytotoxic: at the top concentration
Method in brief: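 Human lymphoblastoid LYMP1-002 cells, 2500/well, treated 16 h at 37 C in complete medium. Live-cell protease activity via GF-AFC fluorescence (Ex/Em 405/510) after 60 min reagent incubation; AC50 from Hill fits.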
For `CCc1cc(C(N)=S)ccn1`, the “viability change, negative = cytotoxic” value was 7.68%. With `O=C(N[C@H](CO)[C@H](O)c1ccc([N+](=O)[O-])cc1)C(Cl)Cl` the “viability change, negative = cytotoxic” value was -0.508%. In the case of `CC[C@H](C)C(=O)O[C@H]1C[C@@H](C)C=C2C=C[C@H](C)[C@H](CC[C@@H]3C[C@@H](O)CC(=O)O3)[C@H]21`, the “viability change, negative = cytotoxic” value is reported as -10.6%. In the case of `COc1ccc2cc3[n+](cc2c1OC)CCc1cc2c(cc1-3)OCO2`, the “viability change, negative = cytotoxic” value is reported as -10.8%. With `CC1=NN(c2ccccc2)C(=O)C1` the “viability change, negative = cytotoxic” value was 3.51%. With `NC(N)=NC(N)=NCCc1ccccc1` the “viability change, negative = cytotoxic” value was 0.633%. For `Cc1cc(NS(=O)(=O)c2ccc(N)cc2)no1`, the “viability change, negative = cytotoxic” value was -10.3%. With `Cc1ncc([N+](=O)[O-])n1CCO` the “viability change, negative = cytotoxic” value was -9.48%. In the case of `Cc1nnc(NS(=O)(=O)c2ccc(N)cc2)s1`, the “viability change, negative = cytotoxic” value is reported as 6.18%. In the case of `CN(C)c1ccc(C(=C2C=CC(=[N+](C)C)C=C2)c2ccc(N(C)C)cc2)cc1`, the Potency is reported as 10 µM (active). For `Cc1noc(NS(=O)(=O)c2ccc(N)cc2)c1C`, the “viability change, negative = cytotoxic” value was -6.6%. With `C[C@]12C=CC(=O)C=C1CC[C@@H]1[C@@H]2C(=O)C[C@@]2(C)[C@H]1CC[C@]2(O)C(=O)CO` the “viability change, negative = cytotoxic” value was -3.37%. With `CC(=O)[C@H]1CC[C@H]2[C@@H]3CCC4=CC(=O)CC[C@]4(C)[C@H]3CC[C@]12C` the Potency was “inactive”. In the case of `Cc1ccnc2c1NC(=O)c1cccnc1N2C1CC1`, the “viability change, negative = cytotoxic” value is reported as -8.11%. In the case of `NNC(=O)c1ccncc1`, the “viability change, negative = cytotoxic” value is reported as -0.384%. In the case of `O=C(O)c1cc(=O)[nH]c(=O)[nH]1`, the “viability change, negative = cytotoxic” value is reported as 6.7%.

Assay: MultiTox-Fluor Cytotoxicity Assay - LYMP1-002 - Dead Cells (AID 960); note: nearly all actives have a fitted effect of over 60% in size;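 for cytotoxicity (dead cells): cells exposed to compound for 16 h at 37 °C; 0% = DMSO and 100% = tetraoctylammonium bromide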
Conditions: LYMP1-002 lymphoblastoid cells, dead-cell protease fluorescence; series mostly up to 46.1 µM; cytotoxicity (dead cells): at the top concentration
Method in brief: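 Human lymphoblastoid LYMP1-002 cells, 2500/well, treated 16 h at 37 C; dead-cell protease cleavage of bis-AAF-R110 read by fluorescence (485/520); normalized to DMSO and 15 uM tetraoctylammonium bromide; AC50 from Hill fit.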
For `CCc1cc(C(N)=S)ccn1`, the “cytotoxicity (dead cells)” value was -6.95%. With `O=C(N[C@H](CO)[C@H](O)c1ccc([N+](=O)[O-])cc1)C(Cl)Cl` the “cytotoxicity (dead cells)” value was 6.54%. In the case of `CC1=NN(c2ccccc2)C(=O)C1`, the “cytotoxicity (dead cells)” value is reported as -13.2%. With `NC(N)=NC(N)=NCCc1ccccc1` the “cytotoxicity (dead cells)” value was 5.25%. In the case of `Cc1cc(NS(=O)(=O)c2ccc(N)cc2)no1`, the “cytotoxicity (dead cells)” value is reported as 13.3%. With `Cc1ncc([N+](=O)[O-])n1CCO` the “cytotoxicity (dead cells)” value was 16.5%. With `Cc1nnc(NS(=O)(=O)c2ccc(N)cc2)s1` the “cytotoxicity (dead cells)” value was 27%. With `CN(C)c1ccc(C(=C2C=CC(=[N+](C)C)C=C2)c2ccc(N(C)C)cc2)cc1` the Potency was 3.98 µM (active). With `Cc1noc(NS(=O)(=O)c2ccc(N)cc2)c1C` the “cytotoxicity (dead cells)” value was 13.9%. In the case of `C[C@]12C=CC(=O)C=C1CC[C@@H]1[C@@H]2C(=O)C[C@@]2(C)[C@H]1CC[C@]2(O)C(=O)CO`, the “cytotoxicity (dead cells)” value is reported as 7.43%. For `CC(=O)[C@H]1CC[C@H]2[C@@H]3CCC4=CC(=O)CC[C@]4(C)[C@H]3CC[C@]12C`, the Potency was 15.8 µM (active). In the case of `Cc1ccnc2c1NC(=O)c1cccnc1N2C1CC1`, the “cytotoxicity (dead cells)” value is reported as 5.17%. With `NNC(=O)c1ccncc1` the “cytotoxicity (dead cells)” value was 13%. For `O=C(O)c1cc(=O)[nH]c(=O)[nH]1`, the “cytotoxicity (dead cells)” value was 11.5%.
